Measurements reported in PubChem BioAssay AID1159580 (chemical genetic matrix, 2015).
The whole screen tested about 5,500 compounds, of which about 2,000 (36%) were called active. Not shown: some 18% with an inconclusive outcome. No stated cut-off is given here; in the data, active means normalized growth mostly below about 0.91 (no sharp cut-off); inconclusive means no clear call, values can overlap the other calls; inactive means mostly above about 0.92. The list shows a part of the results.

Experiment: chemical genetic growth profiling, strain panel (AID 1159580);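 further: tested at 20 µM; growth read once vehicle control cultures reached saturation at 30 °C; 1 = growth at the plate median or of vehicle wells; lower values mean less growth of the strain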
Conditions: growth OD

Measured: normalized growth

O=c1cc(C(F)(F)F)[nH]c2cc(Cl)cc(Cl)c12
inactive: S. cerevisiae deletion strains, locus YJL187C, strain SWE1, active compounds read low 1.01 | S. cerevisiae deletion strains, locus YPR135W, strain CTF4, active compounds read low 0.714
active: S. cerevisiae deletion strains, locus YAL013W, strain DEP1, active compounds read low 0.59 | S. cerevisiae deletion strains, locus YBR229C, strain ROT2, active compounds read low 0.47 | S. cerevisiae deletion strains, locus YCL061C, strain MRC1, active compounds read low 0.649 | S. cerevisiae deletion strains, locus YDL101C, strain DUN1, active compounds read low 0.513 | S. cerevisiae deletion strains, locus YDR150W, strain NUM1, active compounds read low 0.627 | S. cerevisiae deletion strains, locus YEL061C, strain CIN8, active compounds read low 0.745 | S. cerevisiae deletion strains, locus YGR078C, strain PAC10, active compounds read low 0.475 | S. cerevisiae deletion strains, locus YHR030C, strain SLT2, active compounds read low 0.564 | S. cerevisiae deletion strains, locus YHR087W, strain rtc3, active compounds read low 0.544 | S. cerevisiae deletion strains, locus YJR043C, strain POL32, active compounds read low 0.697 | S. cerevisiae deletion strains, locus YJR075W, strain HOC1, active compounds read low 0.514 | S. cerevisiae deletion strains, locus YLR039C, strain RIC1, active compounds read low 0.356 | S. cerevisiae deletion strains, locus YLR058C, strain SHM2 (second series), active compounds read low 0.694 | S. cerevisiae deletion strains, locus YLR085C, strain ARP6, active compounds read low 0.487 | S. cerevisiae deletion strains, locus YLR262C, strain YPT6, active compounds read low 0.428 | S. cerevisiae deletion strains, locus YML094W, strain GIM5, active compounds read low 0.854 | S. cerevisiae deletion strains, locus YMR219W, strain ESC1, active compounds read low 0.612 | S. cerevisiae deletion strains, locus YMR263W, strain SAP30, active compounds read low 0.456 | S. cerevisiae deletion strains, locus YMR307W, strain GAS1, active compounds read low 0.561 | S. cerevisiae deletion strains, locus YNL128W, strain TEP1, active compounds read low 0.881 | S. cerevisiae deletion strains, locus YNL153C, strain GIM3, active compounds read low 0.534 | S. cerevisiae deletion strains, locus YNL298W, strain CLA4 (second series), active compounds read low 0.742 | S. cerevisiae deletion strains, locus YNL322C, strain KRE1, active compounds read low 0.798 | S. cerevisiae deletion strains, locus YNR030W, strain Alg12, active compounds read low 0.664 | S. cerevisiae deletion strains, locus YPL055C, strain LGE1, active compounds read low 0.523 | S. cerevisiae deletion strains, locus YPL241C, strain CIN2, active compounds read low 0.748 | S. cerevisiae strains, strain wild type, active compounds read low 0.836
